Source: PubChem BioAssay (Tox21)
Inconclusive results are not listed. Some compounds were tested as several samples or in several runs, with calls that do not always agree. Active and inactive are the calls of the source. Unless noted, calls follow the shape of the full dose curve.

Legend:
[1] = Nuclear factor erythroid 2-related factor 2/antioxidant responsive element (Nrf2/ARE) small molecule agonists: qHTS cell viability counter screen in human keratinocytes (AID 1919968; active = well fitted curve in the direction sought with a large enough effect in the repeat runs; an effect the other way counts as inactive or inconclusive; also: nearly all actives have a fitted effect of over 55% in size)
Method in brief: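 KeratinoSens HaCaT cells, 1,500/well, preincubated 5 h, then exposed to compounds in DMSO for 23 h at 37 C/5% CO2. Viability read as CellTiter-Fluor fluorescence after 1 h, in the same wells as the ARE-luciferase read.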

[2] = Nuclear factor erythroid 2-related factor 2/antioxidant responsive element (Nrf2/ARE) small molecule agonists: luciferase reporter gene qHTS assay in human keratinocytes (AID 1919969); also: nearly all actives have a fitted effect of over 35% in size; also: potency is read from the fitted curve at half-maximal effect
[3] = biological target: Gonadotropin-releasing hormone receptor (Homo sapiens) (UniProt P30968); assay: Human gonadotropin-releasing hormone receptor (GnRHR) small molecule agonists, calcium flux assay in GnRHR-HEK293 cells (AID 1920063); also: nearly all actives have a fitted effect of over 35% in size
Method in brief: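 HEK293 cells stably expressing human GnRHR were dye-loaded for 1 h at 37 C. Compound was added in agonist mode and fluorescence (Ex/Em 480/540) recorded kinetically for 3 min. Fifteen concentrations, triplicates.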

[4] = biological target: KiSS-1 receptor (Homo sapiens) (UniProt Q969F8); assay: Human kisspeptin (KISS1R) small molecule agonists, calcium flux assay in KISS1R-HEK293 cells (AID 1920064; active = well fitted curve in the direction sought with a large enough effect in the repeat runs; an effect the other way counts as inactive or inconclusive)
Method in brief: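 HEK293 cells stably expressing human KISS1R were loaded with calcium dye for 1 h at 37 C, then given compound; fluorescence (Ex/Em 480/540) was read kinetically for 3 min. Fifteen concentrations, triplicate.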

[5] = G protein-coupled receptor (GPCR) small molecule agonists, calcium flux assay: HEK293 wild type cell line counter screen (AID 1920065)
Method in brief: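 Wild-type HEK293 cells plated 18 h, loaded with calcium dye 1 h at 37 C, then compounds added in agonist mode (ATP as positive control). Kinetic fluorescence Ex/Em 480/540 recorded 3 min at 1 sec intervals; 15 concentrations, triplicate.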

[6] = p53 small molecule agonists, cell-based qHTS assay with rat liver microsomes (AID 1963578)
Method in brief: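 Metabolic activation is supplied by rat liver microsomes with NADPH (each 0.5 mg/mL final). p53RE-bla cells incubate with compound 16 h at 37 C; reporter activity is measured by LiveBLAzer fluorescence.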

[7] = p53 small molecule agonists, cell-based qHTS assay with human liver microsomes: qHTS cell viability counter screen (AID 1963579); also: nearly all actives have a fitted effect of over 45% in size
Method in brief: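 After the 460/530 nm beta-lactamase read, CellTiter-Glo was added to the same wells and luminescence measured after 30 min at room temperature, giving viability of p53RE-bla cells treated 16 h with compounds plus microsomes and NADPH.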

[8] = p53 small molecule agonists, cell-based qHTS assay with rat liver microsomes: qHTS cell viability counter screen (AID 1963580); also: nearly all actives have a fitted effect of over 45% in size
Method in brief: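 In HCT-116 cells carrying a p53 response element-bla reporter, compounds were metabolically activated in situ by rat liver microsomes with NADPH over 16 h. Cell ATP content then served as the cytotoxicity measure.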

[9] = p53 small molecule agonists, cell-based qHTS assay: qHTS cell viability counter screen (AID 1963581); also: nearly all actives have a fitted effect of over 45% in size
Method in brief: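 p53RE-bla HCT-116 cells, compounds added 5 h after plating and incubated 16 h at 37 C. Cytotoxicity measured in the same wells as intracellular ATP by CellTiter-Glo luminescence after 30 min at room temperature.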

[10] = p53 small molecule agonists, cell-based qHTS assay (AID 1963582; active = well fitted activation curve with a large enough effect in the signal ratio in the repeat runs, not every such curve was filed as active; the % refers to the signal ratio)
Method in brief: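 p53RE-bla reporter cells, compounds added in DMSO after 5 h plating, incubated 16 h at 37 C. Beta-lactamase read via 2 h room-temperature LiveBLAzer B/G FRET substrate, fluorescence intensity.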

[11] = biological target: 5-hydroxytryptamine receptor 2A (Homo sapiens) (UniProt P28223); assay: 5-hydroxytryptamine receptor 2A (HTR2A) small molecule antagonists, cell-based qHTS assay (AID 1963586); also: nearly all actives have a fitted effect of over 45% in size
Method in brief: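 Antagonist-mode intracellular calcium assay: DOI (4 nM) added after 5 min compound pre-incubation at room temperature to dye-loaded HTR2A-CHO cells. Fluorescence followed for 3 min, sampled every second.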

[12] = biological target: 5-hydroxytryptamine receptor 2A (Homo sapiens) (UniProt P28223); assay: 5-hydroxytryptamine receptor 2A (HTR2A) small molecule agonists, cell-based qHTS assay (AID 1963587); also: nearly all actives have a fitted effect of over 30% in size
Method in brief: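 HTR2A-CHO cells, plated 18 h at 37 C/5% CO2, dye-loaded 1 h at 37 C; compounds in DMSO added by pin tool (agonist mode). Intracellular calcium flux read as kinetic fluorescence on FDSS over 2 min at 1 s intervals.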

[13] = biological target: Muscarinic acetylcholine receptor M1 (Homo sapiens) (UniProt P11229); assay: Cholinergic receptor muscarinic 1 (CHRM1) small molecule antagonists, cell-based qHTS assay (AID 1963588); also: nearly all actives have a fitted effect of over 40% in size
Method in brief: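 CHRM1-CHO calcium-flux assay, antagonist mode. Cells were seeded 18 h, dye-loaded 1 h at 37 C and given compound for 5 min at RT, then acetylcholine was added at 50nM. FDSS fluorescence was read 3 min; 15 concentrations, three runs.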

[14] = cAMP Responsive Elements (CRE) small molecule agonists, cell-based qHTS assay (AID 1963590)
Method in brief: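 CRE-bla HEK 293T cells, 2,000/well in DMEM with 10% dialyzed FBS and 25 mM HEPES, pre-incubated 18 h at 37 C, then exposed to compound 3 h at 37 C. Beta-lactamase reporter read with LiveBLAzer B/G FRET substrate after 2 h at room temperature.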

[15] = cAMP Responsive Elements (CRE) small molecule antagonists, cell-based qHTS assay (AID 1963591; active = well fitted inhibition curve with a large enough effect in the signal ratio in the repeat runs, not every such curve was filed as active; the % refers to the signal ratio)
Method in brief: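 CRE-bla HEK293T cells plated 18 h, then given compound plus NKH477 at 0.25 uM final for 3 h at 37C. Beta-lactamase reporter read with LiveBLAzer B/G FRET substrate after 2 h at room temperature.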

[16] = biological target: Beta-2 adrenergic receptor (Homo sapiens) (UniProt P07550); assay: Adrenergic beta2 receptor (ADRB2) small molecule antagonists, cell-based qHTS assay (AID 1963592); also: series mostly up to about 92 µM; nearly all actives have a fitted effect of over 50% in size
Method in brief: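 Cells (CHO, stable ADRB2 overexpression) incubated 18-20hr at 37C; compounds added from DMSO; agonist mix (1nM isoproterenol, 100uM IBMX, 25uM Ro-20-1724) added; 0.5hr RT; d2-cAMP and anti-cAMP-cryptate added; 1hr RT; 665/615 nm read.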

[17] = biological target: Beta-2 adrenergic receptor (Homo sapiens) (UniProt P07550); assay: Adrenergic beta2 receptor (ADRB2) small molecule agonists, cell-based qHTS assay (AID 1963593);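 also: CHO cells stably overexpressing human ADRB2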
Method in brief: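 CHO cells stably over-expressing ADRB2 were plated overnight at 37C, then dosed with compounds plus a stimulation mix containing 100uM IBMX and 25uM Ro-20-1724 for 0.5hr at room temperature. cAMP was measured by HTRF competition, 1hr.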

[18] = biological target: D(2) dopamine receptor (Homo sapiens) (UniProt P14416); assay: Dopamine D2 receptor (DRD2) small molecule antagonists, cell-based qHTS assay (AID 1963595; active = well fitted inhibition curve with a large enough effect in the signal ratio in the repeat runs, with a control signal flat; the % refers to the signal ratio)
Method in brief: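 Antagonist mode in DRD2-HEK293 cells: after compound addition with 0.1 mM Ro20-1724, cells received quinpirole (12 nM) and NKH477 (200 nM) for 30 min at room temperature; HTRF cAMP read after 1 h detection.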

[19] = biological target: Muscarinic acetylcholine receptor M1 (Homo sapiens) (UniProt P11229); assay: Cholinergic receptor muscarinic 1 (CHRM1) small molecule agonists, cell-based qHTS assay (AID 1963589); also: nearly all actives have a fitted effect of over 35% in size
Method in brief: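 CHO cells stably expressing human CHRM1 were loaded with calcium dye for 1 h at 37 C, then compound was added in agonist mode. Intracellular calcium fluorescence was followed kinetically at 1 s intervals. Fifteen concentrations were tested in three independent runs.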

[20] = biological target: D(2) dopamine receptor (Homo sapiens) (UniProt P14416); assay: Dopamine D2 receptor (DRD2) small molecule agonists, cell-based qHTS assay (AID 1963594); also: nearly all actives have a fitted effect of over 35% in size
Method in brief: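 HEK293 cells stably expressing DRD2 were cultured 24 h at 37 C, then given Ro20-1724 (0.1 mM final) and compounds for 10 min at room temperature. NKH477 (200nM) was then added for 30 min. cAMP was read by HTRF.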

Measured: Potency

5-hydroxytryptamine receptor 2A (Homo sapiens), sequence (P28223 whole entry, looked up): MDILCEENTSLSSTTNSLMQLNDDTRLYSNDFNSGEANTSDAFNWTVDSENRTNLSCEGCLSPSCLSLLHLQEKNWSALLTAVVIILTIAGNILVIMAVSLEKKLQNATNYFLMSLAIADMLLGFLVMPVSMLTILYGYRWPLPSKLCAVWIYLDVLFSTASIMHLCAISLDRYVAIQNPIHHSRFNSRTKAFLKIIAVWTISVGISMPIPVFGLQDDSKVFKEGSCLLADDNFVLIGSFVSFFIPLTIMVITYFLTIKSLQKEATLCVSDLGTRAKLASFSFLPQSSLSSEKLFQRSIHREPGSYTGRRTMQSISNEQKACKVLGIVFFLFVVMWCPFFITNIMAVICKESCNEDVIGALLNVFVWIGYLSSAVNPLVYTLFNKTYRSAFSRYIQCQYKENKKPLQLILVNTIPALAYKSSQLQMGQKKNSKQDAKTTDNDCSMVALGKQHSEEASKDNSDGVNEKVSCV
Muscarinic acetylcholine receptor M1 (Homo sapiens), sequence (P11229 whole entry, looked up): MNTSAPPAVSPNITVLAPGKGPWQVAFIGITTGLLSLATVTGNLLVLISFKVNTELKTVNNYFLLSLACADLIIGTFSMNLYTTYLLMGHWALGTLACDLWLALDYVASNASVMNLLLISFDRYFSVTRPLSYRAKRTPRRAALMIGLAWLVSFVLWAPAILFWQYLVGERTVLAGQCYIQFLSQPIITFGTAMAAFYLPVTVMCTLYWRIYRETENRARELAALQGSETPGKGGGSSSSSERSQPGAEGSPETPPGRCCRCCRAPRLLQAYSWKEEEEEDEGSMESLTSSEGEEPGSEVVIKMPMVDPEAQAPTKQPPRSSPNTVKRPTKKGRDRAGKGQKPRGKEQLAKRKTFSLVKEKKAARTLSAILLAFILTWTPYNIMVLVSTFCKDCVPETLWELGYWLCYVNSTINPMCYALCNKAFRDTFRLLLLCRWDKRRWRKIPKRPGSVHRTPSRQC
D(2) dopamine receptor (Homo sapiens), sequence (P14416 whole entry, looked up): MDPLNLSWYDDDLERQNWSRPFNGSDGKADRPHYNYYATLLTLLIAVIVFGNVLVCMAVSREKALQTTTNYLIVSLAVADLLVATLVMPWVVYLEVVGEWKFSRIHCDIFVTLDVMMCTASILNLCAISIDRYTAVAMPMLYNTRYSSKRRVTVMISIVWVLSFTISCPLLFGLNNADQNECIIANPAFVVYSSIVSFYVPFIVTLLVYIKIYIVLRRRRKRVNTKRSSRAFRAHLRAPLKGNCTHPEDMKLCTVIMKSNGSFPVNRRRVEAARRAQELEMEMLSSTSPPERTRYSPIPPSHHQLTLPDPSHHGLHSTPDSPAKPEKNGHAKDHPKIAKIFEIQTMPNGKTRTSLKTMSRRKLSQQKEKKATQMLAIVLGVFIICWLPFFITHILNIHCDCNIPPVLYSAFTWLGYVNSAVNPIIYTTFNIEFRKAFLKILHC
Gonadotropin-releasing hormone receptor (Homo sapiens), sequence (P30968 whole entry, looked up): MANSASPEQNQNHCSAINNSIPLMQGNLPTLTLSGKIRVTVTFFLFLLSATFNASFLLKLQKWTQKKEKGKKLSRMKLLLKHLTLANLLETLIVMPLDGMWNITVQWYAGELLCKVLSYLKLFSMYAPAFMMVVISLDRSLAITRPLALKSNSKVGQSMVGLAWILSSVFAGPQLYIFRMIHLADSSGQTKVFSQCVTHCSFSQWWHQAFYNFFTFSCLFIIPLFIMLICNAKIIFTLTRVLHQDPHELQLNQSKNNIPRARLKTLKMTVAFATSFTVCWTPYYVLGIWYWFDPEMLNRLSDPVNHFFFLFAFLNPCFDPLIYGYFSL
KiSS-1 receptor (Homo sapiens), sequence (Q969F8 whole entry, looked up): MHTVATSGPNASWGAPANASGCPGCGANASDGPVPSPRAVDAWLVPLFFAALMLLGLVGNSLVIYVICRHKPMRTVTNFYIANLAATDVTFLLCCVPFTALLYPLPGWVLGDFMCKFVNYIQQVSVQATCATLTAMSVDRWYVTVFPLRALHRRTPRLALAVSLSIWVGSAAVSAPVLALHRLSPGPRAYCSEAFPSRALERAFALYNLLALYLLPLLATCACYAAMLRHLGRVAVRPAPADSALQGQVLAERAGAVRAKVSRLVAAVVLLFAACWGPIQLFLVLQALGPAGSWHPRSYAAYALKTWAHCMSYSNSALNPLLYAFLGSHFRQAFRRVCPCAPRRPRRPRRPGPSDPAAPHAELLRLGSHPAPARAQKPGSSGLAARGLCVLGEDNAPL
Beta-2 adrenergic receptor (Homo sapiens), sequence (P07550 whole entry, looked up): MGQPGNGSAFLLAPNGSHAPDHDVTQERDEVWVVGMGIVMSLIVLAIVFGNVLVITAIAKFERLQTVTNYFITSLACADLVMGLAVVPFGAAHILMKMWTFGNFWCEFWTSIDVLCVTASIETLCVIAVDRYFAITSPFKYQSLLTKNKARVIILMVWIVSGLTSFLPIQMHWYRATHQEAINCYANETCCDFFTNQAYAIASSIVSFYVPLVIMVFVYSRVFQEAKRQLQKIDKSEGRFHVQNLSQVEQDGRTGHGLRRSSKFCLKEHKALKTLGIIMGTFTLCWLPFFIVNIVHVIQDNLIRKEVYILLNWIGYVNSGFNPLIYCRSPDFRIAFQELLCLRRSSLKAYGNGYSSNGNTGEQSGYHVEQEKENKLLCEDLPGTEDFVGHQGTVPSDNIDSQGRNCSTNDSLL

Nc1ccccc1C(=O)OCC(O)CO (stereo not given)
not listed: [19] | [20]
inactive: all other assays above

c1ccc2c(c1)CCCC2
inactive: all assays above

CON(C)C(=O)Nc1ccc(Cl)cc1
not listed: [17]
inactive: all other assays above

C[C@H]1C(=O)O[C@@H]2CCN3CC=C(COC(=O)[C@](C)(O)[C@]1(C)O)[C@H]23
not listed: [13] | [16] | [19]
inactive: all other assays above

O=P(OCC(Br)CBr)(OCC(Br)CBr)OCC(Br)CBr (stereo not given)
not listed: [13] | [14] | [17]
inactive: all other assays above

CCOc1ccc(N)cc1
not listed: [17] | [20]
inactive: all other assays above

Brc1ccc(Oc2ccccc2)cc1
35.2 µM (active) and inactive: [2]
not listed: [12] | [15] | [17] | [19]
inactive: all other assays above
